For 22 compounds, outcome and Potency results are on record in PubChem BioAssay (Tox21).

Molecules are shown by their SMILES. Inconclusive results are not listed. A number with no mark means an inactive call. Active and inactive are the calls of the source. Unless noted, calls come from the whole dose curve; as a rule, active = well fitted curve in the direction sought with a large enough effect in the repeat runs; inconclusive = weak or mixed curves; inactive = no such curve, though single readings can be large; an effect the other way counts as inactive or inconclusive.

The nature of experiment [1]: qHTS assay to identify small molecule agonists of the NFkB signaling pathway - cell viability counter screen (AID 1159515; calls by dose curve; note: series mostly up to about 61 µM; nearly all actives have a fitted effect of over 55% in size). In a few lines:
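Parallel cytotoxicity counter screen in ME-180 cells carrying an NFkB-response-element beta-lactamase reporter, 2,000 cells/well. Compound exposure lasted 5 hr at 37 C, 5% CO2. Cell viability was quantified by CellTiter-Glo luminescence.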

Experiment [2] can be described thus: qHTS assay to identify small molecule agonists of the endoplasmic reticulum stress response signaling pathway (AID 1159516; active = well fitted activation curve with a large enough effect in the signal ratio in the repeat runs, not every such curve was filed as active; the % refers to the signal ratio). The essentials:
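Using a HeLa line with an ESRE-driven beta-lactamase gene, agonist activity was measured by FRET substrate fluorescence (460 and 530 nm emission) after cells were treated with compounds for 5 hr at 37 C and 5% CO2.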
On the technique in general: In qHTS, concentration-response curves come from the screen itself.

Experiment [3] is described as follows: qHTS assay to identify small molecule agonists of the endoplasmic reticulum stress response signaling pathway - cell viability counter screen (AID 1159517; calls by dose curve;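 note: HeLa cells carrying an ER stress response element beta-lactamase reporter; series mostly up to about 61 µM; nearly all actives have a fitted effect of over 50% in size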). The essentials: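 ESRE-bla HeLa cells (1,500/well) were plated overnight at 37 C and exposed to compounds for 5 hr. After the 2 hr beta-lactamase substrate read, CellTiter-Glo went into the same wells, and luminescence was read after 30 min at room temperature.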

Experiment [4] is described as follows: qHTS assay to identify small molecule antagonists of the retinoid-related orphan receptor gamma (ROR-gamma) signaling pathway - cell viability counter screen (AID 1159520). Note: nearly all actives have a fitted effect of over 50% in size. The essentials: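 Cytotoxicity was read from cellular ATP (CellTiter-Glo luminescence) after 16 hr at 37 C with 1 uM doxycycline induction. The inducer was added 2 hr after compound transfer to Tet-on ROR gamma CHO cells.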

The target in experiment [5] is Nuclear receptor ROR-gamma (Homo sapiens) (UniProt P51449). The experiment in a line: qHTS assay to identify small molecule antagonists of the retinoid-related orphan receptor gamma (ROR-gamma) signaling pathway (AID 1159521;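 note: CHO cells with doxycycline inducible ROR-gamma driving an RORE luciferase reporter; top concentration of the series differs between compounds; nearly all actives have a fitted effect of over 50% in size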). In a few lines:
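Inducible-expression reporter assay: doxycycline (1 uM final) switched on RORγ in CHO cells bearing a ROR response element-luciferase construct, with test compounds present from 2 h beforehand. Decreased luminescence after 16 h defined antagonist activity.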

The nature of experiment [6]: qHTS assay to identify small molecule agonists of the AP-1 signaling pathway - cell viability counter screen (AID 1159525; calls by dose curve; note: nearly all actives have a fitted effect of over 55% in size). The essentials:
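Intracellular ATP by Cell Titer Glo luminescence (30 min, RT) in the same ME-180 AP-1-bla wells after the 5 h compound exposure at 37 °C. Normalised to tetra n-octyl ammonium bromide and DMSO controls.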

Experiment [7] is described as follows: qHTS assay to identify small molecule agonists of the AP-1 signaling pathway (AID 1159526; calls by dose curve).
Experiment [8] is described as follows: qHTS assay to identify small molecule agonists of the RXR signaling pathway - cell viability counter screen (AID 1159529). Note: series mostly up to about 77 µM; nearly all actives have a fitted effect of over 50% in size. The essentials: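 Counter screen: CellTiter-Glo luminescence. Cells: RXR-alpha-UAS-bla HEK 293T. Medium: 2% charcoal-stripped FBS. Treatment: 16 h, 37 C. Reagent incubation: 30 min, RT.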
The nature of experiment [9]: qHTS assay to identify small molecule antagonists of the retinoid acid receptor (RAR) signaling pathway - cell viability counter screen (AID 1159551). Note: nearly all actives have a fitted effect of over 35% in size. The essentials: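 ATP-based viability, C3RL4 cells, 6 h at 37 C with 1 uM final retinol co-added after compound; luminescence read 30 min post CellTiter-Glo, RT.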
A short description of experiment [10]: qHTS assay to identify small molecule antagonists of the retinoic acid receptor (RAR) signaling pathway (AID 1159552; note: nearly all actives have a fitted effect of over 50% in size). The essentials: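 Antagonism of retinol-induced RARE reporter activity was measured in C3RL4 cells. Exposure to compounds and 1 uM final retinol lasted 6 hr at 37 C, with luminescence as endpoint.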
A short description of experiment [11]: qHTS assay to identify small molecule agonists of the retinoic acid receptor (RAR) signaling pathway (AID 1159553). Note: potency is the fitted concentration of half-maximal effect. In a few lines: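 Quantitative high-throughput format: the Tox21 10K library was tested on C3RL4 RARE-luciferase cells for 6 hr at 37 C and 5% CO2, with luminescence measured after a 30 min room-temperature reagent step.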
Experiment [12] can be described thus: qHTS assay to identify small molecule antagonists of the vitamin D receptor (VDR) signaling pathway - cell viability counter screen (AID 743225). Note: nearly all actives have a fitted effect of over 50% in size. The essentials: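 Same-well multiplex: following 16 h treatment of HEK 293T cells carrying a UAS-driven beta-lactamase reporter with compound and agonist (3 nM final), and a 2 h FRET substrate step, CellTiter-Glo was added and luminescence read after 30 min.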

The target in experiment [13] is Retinoic acid receptor RXR-alpha (Homo sapiens) (UniProt P19793). The experiment in a line: qHTS assay to identify small molecule agonists of the RXR signaling pathway (AID 1159527; calls by dose curve; note: nearly all actives have a fitted effect of over 35% in size). In a few lines: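 Compounds in DMSO were added to RXR-alpha-UAS-bla HEK 293T cells kept in 2% charcoal-stripped serum, and incubated 16 hr at 37 C with 5% CO2. Reporter signal came from a 2 hr B/G FRET substrate step.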

Experiment [14] in a line: qHTS assay to identify small molecule antagonists of the estrogen related receptor (ERR) signaling pathway - cell viability counter screen (AID 1224818).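 Note: series mostly up to about 46 µM; viability measured after 17.5 h of compound exposure.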 In a few lines: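 Quantitative high-throughput viability counter screen in ERR cells. Compounds (DMSO) incubated 17.5 h at 37 C; read-out was CellTiter-Fluor fluorescence.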
Experiment [15] is described as follows: qHTS assay to identify small molecule antagonists of the estrogen related receptor (ERR) signaling pathway from Tox21 library - cell viability counter screen (AID 1224834). Note: nearly all actives have a fitted effect of over 30% in size. The essentials:
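Compounds in DMSO were pinned onto ERR cells that had been incubated for 6 h, and the plates were held at 37 C for 17.5 h. CellTiter-Fluor reagent was then added and fluorescence was measured after 30 min.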

Retinoic acid receptor RXR-alpha (Homo sapiens), sequence (P19793 whole entry, looked up): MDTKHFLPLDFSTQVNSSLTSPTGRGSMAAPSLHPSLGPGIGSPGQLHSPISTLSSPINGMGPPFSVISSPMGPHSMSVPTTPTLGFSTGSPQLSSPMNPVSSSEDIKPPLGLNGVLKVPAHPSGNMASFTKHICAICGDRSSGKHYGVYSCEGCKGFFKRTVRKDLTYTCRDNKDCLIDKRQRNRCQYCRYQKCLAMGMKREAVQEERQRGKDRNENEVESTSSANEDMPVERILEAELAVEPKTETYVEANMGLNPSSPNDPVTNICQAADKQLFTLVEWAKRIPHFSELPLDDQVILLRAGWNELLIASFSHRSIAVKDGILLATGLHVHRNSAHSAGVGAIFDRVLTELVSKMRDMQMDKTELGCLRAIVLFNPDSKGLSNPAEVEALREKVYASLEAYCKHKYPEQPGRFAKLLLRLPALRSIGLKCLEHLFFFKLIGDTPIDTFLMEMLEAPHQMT

With `C=CC(=O)OCCCl`, the compound was classed as inactive in [1], in [2], in [3], in experiment [4], in experiment [6] and in experiment [7]. Also, the outcome in experiment [9] was inactive. The Potency result in experiment [5], in [8], in [10] and in experiment [11] was “inactive” in each case.
In the case of `CC(=O)c1ccc2ccccc2c1`, the compound was classed as inactive in experiment [12], in experiment [1], in [2], in [3], in experiment [4] and in experiment [6]. Moreover, the call in experiment [7] and in experiment [9] was inactive. For the same compound, the Potency entry in experiment [5] and in experiment [13] was “inactive” throughout.
With `CC1=NS(=O)(=O)c2cc(Cl)ccc2N1`, the outcome in [1], in experiment [2], in experiment [3], in experiment [4], in experiment [6] and in experiment [7] was inactive. The outcome in experiment [9] and in [14] was inactive. Further, the Potency entry in [5], in experiment [13] and in [15] was “inactive” each time.
Regarding `O=C(CO)[C@@H](O)[C@H](O)[C@H](O)CO`, the outcome in experiment [12], in experiment [1], in experiment [2], in [3], in [4] and in [6] was inactive. The result in [7] and in experiment [9] was inactive. Further, the Potency result in experiment [5], in experiment [8] and in [15] was “inactive” each time.
For `C=COC(=O)C(C)(CC)CCC(C)C` (configuration not stated), the compound was classed as inactive in experiment [12], in experiment [1], in [2], in [3], in [4] and in experiment [6]. Besides, the outcome in experiment [7] and in [9] was inactive. Further, the Potency entry in experiment [5], in [13] and in experiment [15] was “inactive” each time.
With `CCCCCCCCCCCCCCCCCCO`, the result in experiment [12], in experiment [1], in experiment [2], in [3], in experiment [4] and in [6] was inactive. The compound was called inactive in [7] and in experiment [9]. The Potency entry in experiment [5], in [13] and in experiment [15] was “inactive” throughout.
As for `C=CCOCC(O)CO` (configuration not stated), the compound was classed as inactive in experiment [12], in [1], in experiment [2], in experiment [3], in experiment [4] and in [6]. Also, the compound was called inactive in experiment [7] and in [9]. In addition, the Potency result in experiment [5], in [8] and in experiment [15] was “inactive” each time.
With `COc1cc(C)nc(-n2nc(C)cc2OC)n1`, the result in experiment [12], in experiment [1], in experiment [2], in experiment [3], in experiment [4] and in experiment [6] was inactive. Further, in experiment [7], the result was inactive. Also, the Potency entry in experiment [5], in experiment [8] and in [15] was “inactive” in each case.
In the case of `CCCO[Si](OCCC)(OCCC)OCCC`, the result in [12], in experiment [1], in [2], in experiment [3], in experiment [4] and in [6] was inactive. For the same compound, in experiment [7], the result was inactive. In addition, the Potency result in experiment [5], in experiment [13] and in experiment [15] was “inactive” throughout.
Regarding `CN(C)CCCN(C)CCCN(C)C`, the compound was called inactive in [12], in experiment [1], in experiment [2], in experiment [3], in experiment [4] and in experiment [6]. For the same compound, the compound was classed as inactive in experiment [7] and in experiment [9]. Further, the Potency entry in [5], in experiment [13] and in [15] was “inactive” in each case.
As to `COc1c(N2CCNC(C)C2)c(F)cc2c(=O)c(C(=O)O)cn(C3CC3)c12` (configuration not stated), the compound was called inactive in experiment [12], in experiment [1], in experiment [2], in [3], in [4] and in [6]. The result in experiment [7] and in experiment [9] was inactive. Also, the Potency result in experiment [5], in [13], in [11] and in experiment [15] was “inactive” each time.
For the compound `C[N+]1(C)CCCC(OC(=O)C(O)(c2ccccc2)c2ccccc2)C1` (configuration not stated), the result in [1], in [2], in [3], in experiment [6], in experiment [7] and in experiment [9] was inactive. The Potency entry in experiment [5], in experiment [8], in experiment [11] and in experiment [15] was “inactive” each time.
For the compound `CCCC(C)C(=O)OCC` (configuration not stated), the compound was classed as inactive in experiment [1], in experiment [2], in experiment [3], in experiment [6], in [7] and in experiment [9]. Further, the Potency result in [5], in [8], in experiment [10] and in experiment [15] was “inactive” each time.
For `COc1ccnc(CS(=O)c2nc3cc(OC(F)F)ccc3[nH]2)c1OC` (configuration not stated), the result in experiment [1], in [2], in experiment [3], in experiment [6], in experiment [7] and in [9] was inactive. Also, the Potency entry in [5], in [13], in experiment [8] and in [15] was “inactive” throughout.
Regarding `Cc1coc2ccccc2c1=O`, the call in experiment [12], in experiment [1], in experiment [2], in experiment [3], in experiment [6] and in [7] was inactive. The Potency result in [5], in experiment [13], in [8] and in [15] was “inactive” in each case.
On to `CCN[C@H]1C[C@H](C)S(=O)(=O)c2sc(S(N)(=O)=O)cc21`, for which the compound was called inactive in [12], in experiment [1], in [2], in experiment [3], in [6] and in experiment [7]. Also, the result in [9] was inactive. The Potency entry in experiment [5], in [13], in experiment [8] and in [15] was “inactive” throughout.
Regarding `CCCCCC(C)N` (configuration not stated), the compound was called inactive in [12], in experiment [1], in experiment [2], in [3], in [6] and in experiment [7]. In addition, in experiment [9], the result was inactive. The Potency entry in experiment [5], in experiment [13], in experiment [8] and in experiment [15] was “inactive” throughout.
For `CC(C)COC(=O)c1ccc(N)cc1`, the compound was classed as inactive in [12], in experiment [1], in [2], in experiment [3], in [6] and in [7]. In addition, the Potency result in experiment [5], in [8], in experiment [10] and in experiment [15] was “inactive” throughout. For the same compound, the Potency in experiment [11] was 18.8 µM (active).
Take `CN1CCC(=C2c3ccccc3CCc3cccnc32)CC1`: the outcome in experiment [1], in experiment [2], in experiment [3], in experiment [6], in [7] and in [9] was inactive. The Potency result in experiment [5], in [8] and in experiment [15] was “inactive” throughout.
As for `CC(C)(C)C(=O)c1ccccc1`, the result in experiment [12], in experiment [1], in experiment [2], in experiment [3], in experiment [6] and in experiment [7] was inactive. Further, the compound was called inactive in experiment [9]. Further, the Potency result in experiment [5], in experiment [13] and in [8] was “inactive” throughout.
Turning to `O=C(O)CNC(=O)c1ccccc1`, the compound was called inactive in experiment [12], in experiment [1], in experiment [2], in experiment [3], in experiment [6] and in experiment [7]. The result in experiment [9] was inactive. The Potency entry in [5], in experiment [13] and in [8] was “inactive” throughout.
In the case of `Cc1cccc(C)c1NC(=O)CC12CCCN1CCC2`, the result in [12], in [1], in [2], in [3], in experiment [6] and in [7] was inactive. The result in [9] was inactive. For the same compound, the Potency entry in experiment [5], in [13], in experiment [8] and in experiment [15] was “inactive” each time.
